Records with an inconclusive call do not appear. Activity calls are given as the source filed them. Unless noted, calls come from the whole dose curve; as a rule, active = well fitted curve in the direction sought with a large enough effect in the repeat runs; inconclusive = weak or mixed curves; inactive = no such curve, though single readings can be large; an effect the other way counts as inactive or inconclusive.
Legend:
[1] = qHTS assay to identify small molecule antagonists of the thyroid receptor (TR) signaling pathway - cell viability counter screen (AID 743064); note: nearly all actives have a fitted effect of over 50% in size
How it was run: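 Viability of T3-stimulated (1 nM final) GH3.TRE-Luc cells is measured by CellTiter-Fluor fluorescence after 23.5 h compound exposure at 37 °C plus 30 min reagent incubation.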

[2] = qHTS assay to identify small molecule antagonists of the thyroid receptor (TR) signaling pathway (AID 743065); note: series mostly up to about 70 µM; nearly all actives have a fitted effect of over 55% in size
How it was run: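 Antagonism measured as loss of luciferase signal in GH3 cells stably carrying a TRE-luciferase reporter, co-treated with compound and T3 (1 nM final) for 23.5 h at 37 C. Viability was read in the same well by CellTiter-Fluor.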

[3] = test system: thyroid hormone receptor (rat, GH3 cells); experiment: qHTS assay to identify small molecule agonists of the thyroid receptor (TR) signaling pathway (AID 743066; calls by dose curve)
[4] = molecular target: Estrogen receptor (Homo sapiens) (UniProt P03372); experiment: qHTS assay to identify small molecule antagonists of the estrogen receptor alpha (ER-alpha) signaling pathway (AID 743069; active = well fitted curve in the direction sought with a large enough effect in the signal ratio in the repeat runs, not every such curve was filed as active; the % refers to the signal ratio)
How it was run: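 Fluorescence intensity from a beta-lactamase FRET substrate served as the read-out. Cells: HEK293 with stably integrated ER-alpha-UAS-bla reporter. Agonist 17beta-estradiol was co-added with compounds; incubation 18 hr at 37C, substrate 2 hr at room temperature.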

[5] = qHTS assay to identify small molecule antagonists of the estrogen receptor alpha (ER-alpha) signaling pathway - cell viability counter screen (AID 743074; calls by dose curve; note: nearly all actives have a fitted effect of over 45% in size)
[6] = molecular target: Estrogen receptor (Homo sapiens) (UniProt P03372); experiment: qHTS assay to identify small molecule agonists of the estrogen receptor alpha (ER-alpha) signaling pathway (AID 743075; calls by dose curve)
[7] = molecular target: Estrogen receptor (Homo sapiens) (UniProt P03372); experiment: qHTS assay to identify small molecule agonists of the estrogen receptor alpha (ER-alpha) signaling pathway using the BG1 cell line (AID 743079); note: nearly all actives have a fitted effect of over 20% in size; note: potency is the fitted concentration of half-maximal effect
[8] = qHTS assay to identify small molecule antagonists of the estrogen receptor alpha (ER-alpha) signaling pathway using the BG1 cell line (AID 743080; calls by dose curve;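 note: BG1 cells stimulated with 17beta-estradiol alongside compound; series mostly up to about 70 µM; nearly all actives have a fitted effect of over 25% in size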)
How it was run: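 Luciferase inhibition measured with ONE-Glo after 30 min at RT in BG1Luc4E2 cells given test compounds and 17beta-estradiol for 21.5 h at 37 C; CellTiter-Fluor viability read in the same wells beforehand.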

[9] = qHTS assay to identify small molecule antagonists of the estrogen receptor alpha (ER-alpha) signaling pathway using the BG1 cell line - cell viability counter screen (AID 743081);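 note: compound given together with 17beta-estradiol as the ER stimulus; series mostly up to about 70 µM; nearly all actives have a fitted effect of over 45% in size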
[10] = molecular target: Aromatase (Homo sapiens) (UniProt P11511); experiment: qHTS assay to identify aromatase inhibitors (AID 743083); note: series mostly up to about 70 µM; nearly all actives have a fitted effect of over 55% in size
[11] = qHTS assay to identify aromatase inhibitors - cell viability counter screen (AID 743084);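 note: cells stimulated with testosterone during compound exposure; nearly all actives have a fitted effect of over 55% in size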
[12] = molecular target: Aryl hydrocarbon receptor (Homo sapiens) (UniProt P35869); experiment: qHTS assay to identify small molecule that activate the aryl hydrocarbon receptor (AhR) signaling pathway (AID 743085);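 note: HG2L7.5c1 human HepG2 liver cells with stably integrated DRE-driven firefly reporter; series mostly up to about 70 µM; nearly all actives have a fitted effect of over 15% in size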
How it was run: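 A multiplexed format paired cell viability (CellTiter-Fluor fluorescence) with AhR-dependent luciferase output (ONE-Glo luminescence) in the same wells of HepG2 DRE-luc cells after 24 h compound exposure at 37C.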

[13] = qHTS assay to identify small molecule that activate the aryl hydrocarbon receptor (AhR) signaling pathway - cell viability counter screen (AID 743086);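 note: HepG2 liver cells carrying the AhR DRE luciferase reporter; series mostly up to about 70 µM; nearly all actives have a fitted effect of over 45% in size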
How it was run: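 Cytotoxicity counter screen: CellTiter-Fluor signal (30 min, 37 C) in 4000 HepG2 cells/well carrying the DRE-luciferase reporter, following 24 h compound exposure at 37 C.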

[14] = molecular target: Peroxisome proliferator-activated receptor gamma (Homo sapiens) (UniProt P37231); experiment: qHTS assay to identify small molecule agonists of the peroxisome proliferator-activated receptor gamma (PPARg) signaling pathway (AID 743094; active = well fitted activation curve with a large enough effect in the signal ratio in the repeat runs, not every such curve was filed as active; the % refers to the signal ratio)
How it was run: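 Cells from the PPARg UAS-bla HEK293H line are plated and incubated 5 h at 37C. Compounds in DMSO are pinned in and left 17 h at 37C. LiveBLAzer B/G substrate is then added for 1 h at room temperature before fluorescence is measured.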

[15] = molecular target: Peroxisome proliferator-activated receptor gamma (Homo sapiens) (UniProt P37231); experiment: qHTS assay to identify small molecule antagonists of the peroxisome proliferator-activated receptor gamma (PPARg) signaling pathway (AID 743191; calls by dose curve; note: series mostly up to about 63 µM; nearly all actives have a fitted effect of over 30% in size)
How it was run: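 Beta-lactamase reporter under UAS control in HEK293H PPARg-bla cells; compound treatment 17 h at 37C. Read-out: fluorescence intensity after 1 h room-temperature incubation with LiveBLAzer B/G FRET substrate.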

[16] = qHTS assay to identify small molecule antagonists of the peroxisome proliferator-activated receptor gamma (PPARg) signaling pathway - cell viability counter screen (AID 743194); note: nearly all actives have a fitted effect of over 55% in size
How it was run: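 Viability was measured as CellTiter-Glo luminescence in GeneBLAzer PPARg UAS-bla HEK293H cells. These cells had been exposed 17 h at 37 C to compounds together with rosiglitazone at 50 nM final, with the beta-lactamase readout taken in the same wells.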

[17] = qHTS assay for small molecule agonists of the antioxidant response element (ARE) signaling pathway - cell viability counter screen (AID 743203; calls by dose curve; note: nearly all actives have a fitted effect of over 55% in size)
How it was run: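 Cytotoxicity was tested in parallel with the ARE reporter screen. ARE-bla HepG2 cells were exposed to compounds for 16 hrs, and viability was taken from CellTiter-Glo luminescence.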

[18] = qHTS assay for small molecule activators of the heat shock response signaling pathway - cell viability counter screen (AID 743209); note: nearly all actives have a fitted effect of over 50% in size
How it was run: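 Cytotoxicity counter screen run in parallel with the HSE beta-lactamase reporter, using the same wells. HeLa HSE-bla cells received compound for 5 h at 37 C; ATP-based CellTiter-Glo luminescence was measured after 30 min at room temperature.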

[19] = qHTS assay for small molecule agonists of the antioxidant response element (ARE) signaling pathway (AID 743202; active = well fitted activation curve with a large enough effect in the signal ratio in the repeat runs, not every such curve was filed as active; the % refers to the signal ratio)
How it was run: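 Beta-lactamase reporter activity, read as fluorescence intensity, reflects ARE/Nrf2 pathway induction in HepG2 cells after 16 h compound exposure at 37 C; substrate loading was 2 h at room temperature.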

[20] = qHTS assay for small molecule activators of the heat shock response signaling pathway (AID 743210; active = well fitted activation curve with a large enough effect in the signal ratio in the repeat runs, with a control signal flat, not every such curve was filed as active; the % refers to the signal ratio;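 note: HeLa cells with beta-lactamase reporter driven by heat shock elements; series mostly up to about 63 µM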)
How it was run: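 Fluorescence from a cleaved B/G FRET substrate (2.5 h, room temp) reports HSE-driven beta-lactamase in HeLa cells treated 5 h at 37 C with DMSO-dissolved compounds.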

Measured: Potency

Sequence of Peroxisome proliferator-activated receptor gamma (Homo sapiens) (P37231 whole entry, looked up): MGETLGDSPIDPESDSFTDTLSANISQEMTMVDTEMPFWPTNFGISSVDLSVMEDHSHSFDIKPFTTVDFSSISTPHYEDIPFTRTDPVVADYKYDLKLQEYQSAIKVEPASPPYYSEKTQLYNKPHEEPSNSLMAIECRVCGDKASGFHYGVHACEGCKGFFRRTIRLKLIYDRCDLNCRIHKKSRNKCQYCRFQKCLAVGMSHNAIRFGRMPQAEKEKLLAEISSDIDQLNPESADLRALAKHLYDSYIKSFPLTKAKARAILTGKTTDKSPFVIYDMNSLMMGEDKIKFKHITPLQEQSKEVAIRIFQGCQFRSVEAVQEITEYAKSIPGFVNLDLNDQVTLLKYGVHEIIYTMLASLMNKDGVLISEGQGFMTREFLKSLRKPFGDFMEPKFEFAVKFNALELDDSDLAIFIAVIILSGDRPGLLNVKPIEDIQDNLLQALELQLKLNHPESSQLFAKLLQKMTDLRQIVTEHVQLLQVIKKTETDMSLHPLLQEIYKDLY
Sequence of Aromatase (Homo sapiens) (P11511 whole entry, looked up): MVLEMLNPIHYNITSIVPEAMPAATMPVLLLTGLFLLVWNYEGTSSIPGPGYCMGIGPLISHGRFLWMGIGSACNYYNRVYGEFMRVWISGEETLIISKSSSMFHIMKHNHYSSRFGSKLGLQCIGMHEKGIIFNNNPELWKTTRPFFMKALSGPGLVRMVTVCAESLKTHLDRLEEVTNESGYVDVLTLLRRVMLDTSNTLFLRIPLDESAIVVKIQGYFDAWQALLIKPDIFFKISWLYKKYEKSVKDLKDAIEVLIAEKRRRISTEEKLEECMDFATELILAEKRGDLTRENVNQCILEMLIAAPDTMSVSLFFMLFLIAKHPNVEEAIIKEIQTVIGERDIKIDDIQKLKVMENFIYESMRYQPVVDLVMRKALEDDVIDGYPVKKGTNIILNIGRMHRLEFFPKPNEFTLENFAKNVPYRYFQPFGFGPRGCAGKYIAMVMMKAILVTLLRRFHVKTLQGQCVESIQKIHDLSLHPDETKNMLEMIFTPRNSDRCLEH
Sequence of Aryl hydrocarbon receptor (Homo sapiens) (P35869 whole entry, looked up): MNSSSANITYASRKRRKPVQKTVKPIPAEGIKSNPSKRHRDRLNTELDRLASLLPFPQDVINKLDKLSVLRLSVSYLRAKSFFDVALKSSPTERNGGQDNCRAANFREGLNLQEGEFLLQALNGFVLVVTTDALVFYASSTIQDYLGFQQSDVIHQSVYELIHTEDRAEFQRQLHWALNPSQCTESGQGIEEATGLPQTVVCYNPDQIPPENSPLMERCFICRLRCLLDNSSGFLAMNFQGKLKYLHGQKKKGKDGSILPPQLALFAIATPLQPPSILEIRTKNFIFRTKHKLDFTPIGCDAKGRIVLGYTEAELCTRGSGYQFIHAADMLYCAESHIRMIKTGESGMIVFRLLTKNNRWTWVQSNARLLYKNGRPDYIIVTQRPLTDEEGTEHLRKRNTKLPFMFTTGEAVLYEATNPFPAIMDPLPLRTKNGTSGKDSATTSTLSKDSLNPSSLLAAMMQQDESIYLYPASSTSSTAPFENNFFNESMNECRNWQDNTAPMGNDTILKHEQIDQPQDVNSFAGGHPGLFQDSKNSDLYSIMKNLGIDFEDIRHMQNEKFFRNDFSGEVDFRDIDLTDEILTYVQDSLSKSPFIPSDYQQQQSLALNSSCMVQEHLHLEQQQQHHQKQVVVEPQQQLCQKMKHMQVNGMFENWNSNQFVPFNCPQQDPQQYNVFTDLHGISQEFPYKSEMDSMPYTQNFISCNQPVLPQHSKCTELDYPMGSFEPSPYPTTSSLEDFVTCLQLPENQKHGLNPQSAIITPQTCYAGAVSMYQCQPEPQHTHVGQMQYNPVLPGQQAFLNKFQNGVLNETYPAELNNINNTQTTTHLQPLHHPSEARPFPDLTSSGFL
Sequence of Estrogen receptor (Homo sapiens) (P03372 whole entry, looked up): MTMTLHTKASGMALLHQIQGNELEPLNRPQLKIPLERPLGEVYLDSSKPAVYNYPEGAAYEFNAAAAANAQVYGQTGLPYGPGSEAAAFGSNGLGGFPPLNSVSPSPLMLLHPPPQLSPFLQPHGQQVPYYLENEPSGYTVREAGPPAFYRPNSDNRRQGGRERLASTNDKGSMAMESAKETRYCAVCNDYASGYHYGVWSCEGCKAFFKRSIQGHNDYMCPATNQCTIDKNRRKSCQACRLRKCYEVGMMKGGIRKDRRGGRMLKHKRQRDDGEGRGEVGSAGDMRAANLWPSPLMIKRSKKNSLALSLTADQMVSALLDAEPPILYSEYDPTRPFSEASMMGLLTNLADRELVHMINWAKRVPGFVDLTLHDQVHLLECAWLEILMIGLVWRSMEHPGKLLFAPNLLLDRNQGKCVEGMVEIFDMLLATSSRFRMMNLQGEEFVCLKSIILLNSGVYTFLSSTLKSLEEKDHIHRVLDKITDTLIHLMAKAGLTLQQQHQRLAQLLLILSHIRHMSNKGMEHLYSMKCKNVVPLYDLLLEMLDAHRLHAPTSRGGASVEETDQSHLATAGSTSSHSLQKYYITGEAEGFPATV

O=C(NCN1CCOCC1)c1cnccn1
not listed: [19] | [20]
inactive: all other assays above

C[C@@H](O)C(=O)O
active: [7] 48 µM
not listed: [14] | [15]
inactive: all other assays above

CCCCCCCCCCCCCCCCCCOCCO
not listed: [19]
inactive: all other assays above

O=C(Cn1ccnc1[N+](=O)[O-])NCc1ccccc1
inactive: all assays above

CCC[C@@H]1C[C@@H](C(=O)N[C@@H]([C@H]2O[C@H](SC)[C@H](O)[C@@H](O)[C@H]2O)[C@@H](C)O)N(C)C1
not listed: [14] | [15]
inactive: all other assays above

CC1=C(O)C(=O)C(C)O1 (configuration not stated)
not listed: [14] | [15]
inactive: all other assays above

[O]=[Mo](=[O])=[O]
not listed: [14] | [15]
inactive: all other assays above

CCCC(CC)c1ccccc1 (configuration not stated)
inactive: all assays above

O=C(O)CNC(=O)CNC(=O)CNC(=O)CSC(=O)c1ccccc1
inactive: all assays above

CCOc1cccc(N)c1
not listed: [14] | [19]
inactive: all other assays above

CC(=O)CCc1ccc(OC(C)=O)cc1
not listed: [14] | [17]
inactive: all other assays above

CCCCOC(=O)C(C)O (configuration not stated)
not listed: [14] | [16]
inactive: all other assays above

COC(=O)c1cccc(Cl)c1
inactive: all assays above

CN(C)C(C)(C)CO
active: [7] 77 µM
not listed: [15]
inactive: all other assays above

Cc1c(Cl)cccc1Cl
not listed: [14]
inactive: all other assays above

COC(=O)c1ccccc1C(=O)O
not listed: [14] | [15]
inactive: all other assays above

O=C1CCC(=O)N1Cl
inactive: all assays above

COc1nc(N)nc2nc[nH]c12
not listed: [12]
inactive: all other assays above

CCO[Si](CC)(OCC)OCC
not listed: [14] | [15]
inactive: all other assays above

Cc1ccccc1C(N)=O
not listed: [14] | [15] | [18]
inactive: all other assays above

CCC(C)C(=O)OCCc1ccccc1 (configuration not stated)
inactive: all assays above

CCCCCC(C)O (configuration not stated)
not listed: [17]
inactive: all other assays above

C=C(C)c1cccc(C(C)(C)N=C=O)c1
inactive: all assays above

COP(=O)(O)OP(=O)(O)OC
not listed: [14]
inactive: all other assays above

N#CCC(=O)NN
not listed: [19] | [20]
inactive: all other assays above

CC1(C)Oc2ccc(C#N)cc2[C@@H](N2CCCC2=O)[C@@H]1O
inactive: all assays above

C/C(CC(C)C)=N\O
not listed: [14] | [15] | [16]
inactive: all other assays above

COC(=O)/C=C\C(=O)O
not listed: [19] | [20]
inactive: all other assays above

COC(=O)c1cc(Cl)cc(Cl)c1
not listed: [14] | [16]
inactive: all other assays above

Source: PubChem BioAssay (Tox21)
